Calls of active or inactive are those of the source.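 Rule for the calls, unless noted: active = compounds whose cell count with miR-34 switched on is under 0.7 times the count with it off; inactive = the rest.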
How the values were obtained:
[1] = sensitizers of A549 cells to miR-34 induction, primary screen, imaging, A549 dox-inducible miR-34, nuclei and caspase counts (AID 1347080); conditions: A549 miR-34 inducible, Hoechst nuclei count, 48 h
[2] = survival rescue of mitochondrial mutant cells in low glucose, primary screen, MELAS cybrids, Rieske KO mouse fibroblasts, CellTiter-Glo (AID 1508586;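 active = mean z-score across replicates of 1.96 or higher in either the MELAS or the Rieske mutant cell line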;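 note: z relative to plate mean and SD of compound and empty wells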)
[3] = stronger effect = lower value, cell number ratio, induced over uninduced
[4] = measured here: relative caspase fold change +Dox/-Dox
[5] = measured here: total cells with miR-34 induction, stronger effect = lower value
[6] = measured here: total cells without miR-34 induction
[7] = MELAS cybrid survival, CellTiter-Glo 48 h, stronger effect = higher value
[8] = Rieske KO mouse fibroblast survival, CellTiter-Glo 72 h
Note: test concentration not given here.

Structure (SMILES)	fold change [1, 3]	fold change [1, 4]	cell count [1, 5]	cell count [1, 6]	z-score [2, 7]	z-score [2, 8]
CC(=O)OCC(=O)[C@]12OC(C)(C)OC1C[C@H]1[C@@H]3CC(F)C4=CC(=O)C=C[C@]4(C)[C@]3(F)C(O)C[C@@]12C (stereo not given in full)	0.819 (inactive)	1.14	5400	6590	-0.325 (inactive)	-0.647
CCC1OC(=O)C(C)C(OC2C[C@@](C)(OC)C(O)C(C)O2)C(C)C(OC2OC(C)CC(N(C)C)C2O)[C@](C)(O)CC(C)C(=NOCOCCOC)C(C)C(O)[C@]1(C)O (stereo not given in full)	0.909 (inactive)	0.933	9240	10200	-0.34 (inactive)	0.815
C=C1C(CO)C(O)CC1n1cnc2c(=O)[nH]c(N)nc21 (stereo not given)	1.01 (inactive)	0.924	7270	7170	-0.366 (inactive)	-0.0519
Cc1cc(Cn2cnc3c2CC(C(=O)O)N(C(=O)C(c2ccccc2)c2ccccc2)C3)ccc1N(C)C (stereo not given)	0.92 (inactive)	0.34	8010	8710	0.9 (inactive)	-1.41
CCOC(=O)C(CCc1ccccc1)NC1CCCN2CCCC(C(=O)O)N2C1=O (stereo not given)	0.927 (inactive)	0.673	7550	8150	-0.275 (inactive)	-0.0266
NC(=O)C(CCC(F)(F)F)N(Cc1ccc(-c2ncon2)cc1F)S(=O)(=O)c1ccc(Cl)cc1 (stereo not given)	0.918 (inactive)	0.873	6710	7310	-0.464 (inactive)	0.74
CC1(C)S[C@@H]2C(NC(=O)C(C(=O)O)c3ccccc3)C(=O)N2C1C(=O)O (stereo not given in full)	0.89 (inactive)	0.816	8430	9470	-0.386 (inactive)	-0.157
COc1cc(-c2ncn(C=CC(=O)OC(C)C)n2)cc(C(F)(F)F)c1	0.884 (inactive)	0.634	2040	2310	-0.00249 (inactive)	-7.09
CC(C)c1onc(-c2c(Cl)cccc2Cl)c1COc1ccc(C=Cc2cccc(C(=O)O)c2)c(Cl)c1	0.901 (inactive)	1.37	7080	7860	0.359 (inactive)	-0.609
Cc1ccc(S(=O)(=O)c2ccc([N+](=O)[O-])o2)cc1	1.58 (inactive)	0.353	1860	1180	-1.09 (inactive)	-6.94
CC1CCO[C@H]2Cn3cc(C(=O)NCc4ccc(F)cc4F)c(=O)c(O)c3C(=O)N12 (stereo not given in full)	1 (inactive)	0.731	8400	8370	-0.34 (inactive)	0.66
CC(C)C(N)C(=O)OCC(CO)OCN1C=NC2C(=O)NC(N)=NC21 (stereo not given)	0.916 (inactive)	0.625	8420	9190	-0.0737 (inactive)	-0.153
O=C1c2ccc(Nc3ccc(F)cc3F)cc2CCc2ccc(OCC(O)CO)cc21 (stereo not given)	0.924 (inactive)	0.413	6890	7450	-0.55 (inactive)	0.56
CN(C)C1C(=O)C(C(N)=O)=C(O)[C@@]2(O)C(=O)C3=C(O)c4c(O)ccc(Cl)c4C(O)[C@H]3C[C@@H]12 (stereo not given in full)	0.836 (inactive)	1.66	6970	8340	3.28 (active)	5.13
Cc1cc(C(C)Nc2ccccc2C(=O)O)c2nc(N3CCOCC3)cc(=O)n2c1 (stereo not given)	0.956 (inactive)	0.866	5770	6030	-0.296 (inactive)	-0.288
CCOC(=O)c1ccc(N2NC(=O)C(=Cc3ccc([N+](=O)[O-])o3)C2=O)cc1	0.912 (inactive)	0.455	7420	8150	-0.255 (inactive)	-2.84
CCC(C)(C)c1ccc(CC(C)CN2CC(C)OC(C)C2)cc1 (stereo not given)	0.944 (inactive)	0.765	8210	8700	-0.433 (inactive)	0.477
CCCC(NC(=O)C1[C@H]2CCC[C@H]2CN1C(=O)C(NC(=O)C(NC(=O)c1cnccn1)C1CCCCC1)C(C)(C)C)C(=O)C(=O)NC1CC1 (stereo not given in full)	0.872 (inactive)	1.37	5460	6260	-0.469 (inactive)	0.214
O=C(O)C1=CC(O)C(O)C(O)C1 (stereo not given)	0.975 (inactive)	0.723	9710	9960	-0.355 (inactive)	0.667
CCC(C)C(=O)OC1CCC=C2C=CC(C)C(CCC3CC(O)CC(=O)O3)[C@H]21 (stereo not given in full)	0.904 (inactive)	0.982	4680	5180	-0.482 (inactive)	-0.195
CCc1ccc(C=C2SC(=S)NC2=O)cc1	0.911 (inactive)	0.424	7750	8500	-0.119 (inactive)	0.267
CCC(=O)OCC(=O)[C@]1(OC(=O)CC)C(C)C[C@H]2[C@@H]3CCC4=CC(=O)C=C[C@]4(C)[C@]3(Cl)C(O)C[C@@]21C (stereo not given in full)	0.952 (inactive)	0.747	5950	6250	-0.503 (inactive)	-0.134
CC(NCc1ccc(OCc2cccc(F)c2)cc1)C(N)=O (stereo not given)	0.935 (inactive)	1.08	7820	8360	-0.428 (inactive)	0.667

Structure (SMILES)	fold change [1, 3]	fold change [1, 4]	cell count [1, 5]	cell count [1, 6]	z-score [2, 7]	z-score [2, 8]
COCCOC(=O)C1=C(C)NC(C)=C(C(=O)OCC=Cc2ccccc2)C1c1cccc([N+](=O)[O-])c1 (stereo not given)	1.06 (inactive)	0.275	6590	6240	-0.669 (inactive)	0.105
CC1OC(OCC2OC(Oc3c(-c4ccc(OCCO)c(OCCO)c4)oc4cc(OCCO)cc(O)c4c3=O)C(O)C(O)C2O)C(O)C(O)C1O (stereo not given)	0.984 (inactive)	0.465	7700	7830	-0.513 (inactive)	-0.15
NC1(C(=O)NC(CCO)c2ccc(Cl)cc2)CCN(c2ncnc3[nH]ccc23)CC1 (stereo not given)	1.01 (inactive)	0.36	7310	7200	-0.334 (inactive)	-0.0673
CCc1cccc2c3c([nH]c12)[C@](CC)(CC(=O)O)OCC3	0.926 (inactive)	0.786	7980	8620	-0.475 (inactive)	-0.00521
CC1(C)O[C@H]2CC(=O)OC[C@]23[C@H]2CC[C@@]4(C)C(c5ccoc5)OC(=O)C5O[C@]54[C@@]2(C)C(=O)C[C@@H]13 (stereo not given in full)	0.854 (inactive)	0.906	8580	10000	-0.275 (inactive)	-0.503
OCC1OC(OCCc2ccc(O)cc2)C(O)C(O)C1O (stereo not given)	0.962 (inactive)	0.762	10000	10400	-0.35 (inactive)	0.467
C=C1CC[C@H]2[C@@](C)(CCC(O)[C@@]2(C)CO)C1CC=C1C(=O)OCC1O (stereo not given in full)	0.97 (inactive)	0.896	6090	6280	-0.657 (inactive)	-0.629
O=C(O)c1ccc(N2C(=O)C(=Cc3ccc(-c4ccc([N+](=O)[O-])cc4)o3)C=C2c2ccccc2)cc1	0.852 (inactive)	1.02	7620	8950	-0.417 (inactive)	0.868
COC(=O)NC(C)CNc1nccc(-c2cn(C(C)C)nc2-c2cc(Cl)cc(NS(C)(=O)=O)c2F)n1 (stereo not given)	0.982 (inactive)	0.272	5200	5290	0.61 (inactive)	1.4
C=C[C@]1(C)CC(OC(=O)CSC(C)(C)CNC(=O)C(N)C(C)C)[C@@]2(C)C(C)CC[C@]3(CCC(=O)[C@H]32)C(C)C1O (stereo not given in full)	0.851 (inactive)	1.9	6360	7470	6.17 (active)	2.78
C[C@]12C=CC(=O)N[C@@H]1CC[C@@H]1[C@H]2CC[C@]2(C)C(C(=O)Nc3cc(C(F)(F)F)ccc3C(F)(F)F)CC[C@@H]12 (stereo not given in full)	0.962 (inactive)	0.927	6640	6910	-0.568 (inactive)	0.0125
CC(=Cc1ccc(C(=O)O)cc1)c1ccc2c(c1)C(C)(C)CCC2(C)C	0.986 (inactive)	0.781	8250	8370	-0.023 (inactive)	-0.2
COc1ccc(CC(NC(=O)C(C)NC(=O)CN2CCOCC2)C(=O)NC(Cc2ccccc2)C(=O)[C@]2(C)CO2)cc1 (stereo not given in full)	1.43 (inactive)	1	990	690	-0.544 (inactive)	-7.62
COC(=O)C=CC(=O)OC	0.917 (inactive)	0.928	10100	11000	-0.336 (inactive)	0.844
CC1O[C@@H](OC2C(O)C[C@H](OC3C(O)C[C@H](OC4CC[C@@]5(C)[C@H](CC[C@@H]6[C@H]5CC(O)[C@]5(C)C(C7=CC(=O)OC7)CC[C@]65O)C4)OC3C)OC2C)CC(O)C1O (stereo not given in full)	0.837 (inactive)	0.829	400	478	0.348 (inactive)	-0.197
COc1ccc(CCc2nc3cc(-c4c(C)noc4C)ccc3n2CC(C)N2CCOCC2)cc1Cl (stereo not given)	0.88 (inactive)	0.277	7240	8230	-0.0999 (inactive)	-1.46
C[C@]12C[C@@]3(O)O[C@@H](O1)[C@]1(COC(=O)c4ccccc4)[C@H]3C[C@@]12OC1OC(CO)C(O)C(O)C1O (stereo not given in full)	0.87 (inactive)	0.575	8970	10300	-0.445 (inactive)	-0.113
NC(N)=NN=Cc1c(Cl)cccc1Cl	0.921 (inactive)	0.613	8130	8830	-0.139 (inactive)	-0.245
O=C(C=Cc1cccc(S(=O)(=O)Nc2ccccc2)c1)NO	0.967 (inactive)	0.71	1120	1160	0.973 (inactive)	1.18
CC1=NN(c2ccc(C(=O)O)cc2)C(=O)C1=Cc1ccc(-c2cc(C)c(C)cc2[N+](=O)[O-])o1	0.902 (inactive)	0.511	7310	8100	-0.321 (inactive)	0.107
Cn1c(=O)cc(N2CCCC(N)C2)n(Cc2ccccc2C#N)c1=O (stereo not given)	0.958 (inactive)	0.837	8510	8880	-0.12 (inactive)	-0.0809
C#CCC(Cc1cnc2nc(N)nc(N)c2n1)c1ccc(C(=O)NC(CCC(=O)O)C(=O)O)cc1 (stereo not given)	1.12 (inactive)	0.784	2390	2130	-0.188 (inactive)	0.624

Reference: PubChem BioAssay
